Source: PubChem BioAssay (National Center for Advancing Translational Sciences (NCATS))
Rows were chosen to be rich in hits. Some 12% of all compounds tested hit in one or more screens of this group.
JMJD2A Tudor – qHTS Assay for Inhibitors of JMJD2A-Tudor Domain. Lysine-specific demethylase 4A (Homo sapiens), O75164. AlphaScreen JMJD2A-Tudor / H3K4me3 peptide binding. Potency, µM (highest dose often 114 µM), hits mostly inhibitors. actives 4.4% (n = 390,000). AID 504339, 2011; further: nearly all actives have a fitted effect of over 50% in size
HP1b binding inh – HTS for Inhibitors of HP1-beta Chromodomain Interactions with Methylated Histone Tails | AlphaScreen HP1-beta / biotin-H3K9me3 peptide binding | Potency, µM (series often up to 114 µM), actives largely listed as inhibitors | actives 0.56% (n = 390,000) | AID 540317, 2011 | Chromobox protein homolog 1 (Homo sapiens), P83916; further: nearly all actives have a fitted effect of over 70% in size
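HP1-beta protein (50 nM final) preincubated 30 min at room temperature with biotinylated H3(1-18)K9me3 peptide (50 nM) in PBS pH 7.4, 0.01% Tween-20, then compound added for 30 min. AlphaScreen streptavidin donor/nickel chelate acceptor beads (10 ug/mL final), 30 min dark, luminescence read.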
G9a inh-1 – qHTS Assay for Inhibitors of Histone Lysine Methyltransferase G9a; Potency, µM (titrated, usually from 102 µM), usual class: inhibitors; AID 504332, 2011; G9a H3K9 monomethylation, AlphaScreen, 2 h; actives 8.8% (n = 350,000); Histone-lysine N-methyltransferase EHMT2 (Homo sapiens), Q96KQ7; further: nearly all actives have a fitted effect of over 75% in size
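Using a bead-based AlphaScreen, monomethylated H3K9 product from 2 h room-temperature reactions (G9a 20 nM, peptide 500 nM, SAM 20 uM) was detected with 0.5 ug/mL rabbit anti-H3K9me1 antibody.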
Sfp PPTase inh – qHTS Assay for Inhibitors of Bacillus subtilis Sfp phosphopantetheinyl transferase (PPTase); actives 3.5% (n = 310,000); 4'-phosphopantetheinyl transferase ffp (Bacillus subtilis), Q9F4F7; Potency, µM, hits mostly inhibitors; AID 1490, 2009; Biochemical Sfp PPTase activity, qHTS;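 further: the enzyme is Sfp with the accession as filed and its product quenches rhodamine fluorescence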
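Fluorescence-quenching assay: 15 nM Sfp-PPTase preincubated 15 min at room temperature with compound, then 5 uM rhodamine-CoA and 12.5 uM BHQ-2-labelled YbbR peptide added. Fluorescence (ex 525/em 598 nm) read at start and after 30 min; difference gives rate.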
BAZ2B inh – qHTS Assay for Inhibitors of BAZ2B; AlphaScreen BAZ2B-H3K14Ac peptide displacement; Bromodomain adjacent to zinc finger domain protein 2B (Homo sapiens), Q9UIF8; Potency, µM (titrated, usually from 114 µM), usual class: inhibitors; AID 504333, 2011; actives 4.4% (n = 360,000); further: nearly all actives have a fitted effect of over 60% in size
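AlphaScreen luminescence quantifies BAZ2B engagement of H3K14Ac peptide; the protein and biotinylated peptide are both at 50 nM final, buffer PBS pH 7.4 with 0.01% Tween-20, all steps at room temperature.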
PLK1 PBD block – qHTS for Inhibitors of PLK1-PDB (polo-like kinase 1 - polo-box domain): Primary Screen | Plk1 PBD binding of FITC phosphopeptide, fluorescence polarization | actives 2.8% (n = 360,000) | Potency, µM, hits mostly inhibitors; further: series mostly up to about 57 µM; nearly all actives have a fitted effect of over 65% in size
Target sequence (P53350 whole entry, looked up, the tested form may be a part): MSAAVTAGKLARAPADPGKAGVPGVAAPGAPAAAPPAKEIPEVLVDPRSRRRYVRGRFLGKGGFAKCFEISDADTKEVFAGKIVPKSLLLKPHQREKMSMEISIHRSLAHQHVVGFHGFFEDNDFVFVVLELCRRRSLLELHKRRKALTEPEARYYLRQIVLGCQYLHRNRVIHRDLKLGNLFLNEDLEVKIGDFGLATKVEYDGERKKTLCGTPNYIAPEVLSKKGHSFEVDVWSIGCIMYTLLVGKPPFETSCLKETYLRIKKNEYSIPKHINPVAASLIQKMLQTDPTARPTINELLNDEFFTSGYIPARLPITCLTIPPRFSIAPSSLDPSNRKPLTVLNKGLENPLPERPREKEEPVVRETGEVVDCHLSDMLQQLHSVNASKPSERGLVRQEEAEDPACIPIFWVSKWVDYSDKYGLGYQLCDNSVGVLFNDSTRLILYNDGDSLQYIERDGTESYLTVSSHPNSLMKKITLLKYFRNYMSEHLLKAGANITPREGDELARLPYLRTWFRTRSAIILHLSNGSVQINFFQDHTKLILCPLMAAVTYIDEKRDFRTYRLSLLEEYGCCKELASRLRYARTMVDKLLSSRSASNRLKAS
JMJD2E inh – Confirmation qHTS Assay for Inhibitors of Human Jumonji Domain Containing 2E (JMJD2E). shares compounds with JMJD2A Tudor. Recombinant JMJD2E, FDH-coupled NADH fluorescence (FDH is formaldehyde dehydrogenase). Potency, µM (top dose mostly 56.8 µM), most hits filed as inhibitors. actives 93% (n = 140)
FDH counter – Counterscreen for JMJD2E Inhibitors: qHTS Assay for Inhibitors of Formaldehyde Dehydrogenase (FDH). shares compounds with JMJD2A Tudor. FDH enzyme assay, NADH fluorescence kinetic. Potency, µM (titrated, usually from 56.7 µM), actives largely listed as inhibitors. actives 10% (n = 140). AID 2680, 2010
G9a inh-2 – qHTS Assay for Inhibitors of Histone Lysine Methyltransferase G9a: Hit Confirmation | shares compounds with JMJD2A Tudor | G9a H3K9 monomethylation, AlphaScreen, 2 h | Potency, µM, actives largely listed as inhibitors | actives 89% (n = 370) | AID 588344, 2011; further: nearly all actives have a fitted effect of over 65% in size
Numbers stand for hits; - = inactive; ? = inconclusive; . = not tested or not shown; [ ] = another dose, or the depositor's remark. The call rests on the fitted dose curve; in most records, active means well fitted curve in the direction sought with a large enough effect; inconclusive means small, poorly fitted or top-dose-only effect, or another doubt; inactive means no such curve, though single readings can be large; an effect the other way counts as inactive or inconclusive.

SMILES | JMJD2A Tudor | HP1b binding inh | G9a inh-1 | Sfp PPTase inh | BAZ2B inh | PLK1 PBD block | G9a inh-2 | others
N#Cc1cnn2c(-c3cccc([N+](=O)[O-])c3)ccnc12 | - | - | - | . | - | - | .
c1csc(Cc2nn3c(-c4n[nH]c5c4CCC5)nnc3s2)c1 | ? | - | ? | - | ? | 2.7µM | 13
Cc1nc(N(C)C)c2sc(=S)n(C)c2n1 | - | - | - | - | - | - | .
CCOc1ccccc1NC(=O)c1c(NC(=O)c2cccc(C)c2)sc2c1CCCC2 | - | - | - | . | - | . | .
COc1ccc(N2CCC(CNC(=O)Nc3cccc(OC)c3)C2)cc1 (stereo unspecified) | 40µM | 16µM | ? | - | 32µM | - | 1.6
CCN(CC)c1ccc(NC(=O)c2cc(OC)cc(OC)c2)c(C)c1 | ? | - | 2.5µM | - | 40µM | - | 3.2
CCCCC(CC)CNC(=O)CCCn1c(=O)[nH]c2ccsc2c1=O (stereo unspecified) | - | - | - | . | - | . | .
N#CC1(N2CCN(C(=O)c3ccccc3)CC2)CCCCC1 | - | - | - | - | ? | - | .
COC(=O)C1(C)NC(c2ccccc2C)C2C(=O)N(c3ccccc3)C(=O)C21 (stereo unspecified) | - | - | - | - | - | - | .
CC(=O)Nc1cccc(OCC(=O)NC(C)c2ccc3ccccc3c2)c1 (stereo unspecified) | - | - | - | - | - | - | .
COCCn1nnnc1C(c1ccc(O)c(OC)c1)N1CCc2ccccc2C1 (stereo unspecified) | ? | ? | ? | 14µM | ? | - | 0.71
COc1ccc(NC(C)c2cc(Cl)ccc2O)cc1 (stereo unspecified) | -[11.4 µM] | 71µM | ? | - | 32µM | - | ?
COc1c2c(cc3c1C(CC(O)Cc1ccccc1)N(C)CC3)OCO2 (stereo unspecified) | - | - | ? | - | ? | - | .
Cc1ccc(CNC(=O)CSc2ncccn2)cc1 | - | - | ? | - | - | - | 22
Cc1ccc(NC(=O)/C=C/c2ccccc2)c(Br)c1 | - | - | - | . | - | . | .
COc1ccc(N2CCC(CNC(=O)Nc3ccc(Cl)cc3)C2)cc1 (stereo unspecified) | ? | ? | 0.71µM | - | - | - | 0.5
Cc1cn2c(=O)cc(COc3cccc(NC(=O)c4ccc(C(C)(C)C)cc4)c3)nc2s1 | - | - | 0.79µM | . | - | . | ?
CCN(CC)c1ccc(NC(=O)c2cncc(Br)c2)cc1 | 50µM | ? | ? | - | 35µM | - | 3.5
O=C(Nc1cccc(F)c1)N1CCCC2(CCN(C(=O)c3cc(C(F)(F)F)cc(C(F)(F)F)c3)CC2)C1 | . | . | -[12.7 µM] | - | . | . | .
CC(C)(C)C1=Nn2c(nnc2-c2ccccn2)SC1 | 7.9µM | ? | ? | 56µM | 20µM | - | 1.8
CCCC(NC(C)C(=O)N1C(C(=O)O)CC2CCCCC21)C(=O)OCC (stereo unspecified) | . | . | -[2.33 µM] | - | . | . | .
CN(C)c1ccc(NC(=O)C2(c3cccs3)CCOCC2)cc1 | ? | - | 2.8µM | . | 40µM | . | 7.1
Cc1onc(-c2ccccc2)c1C(=O)Nc1nnc(COc2ccc(Cl)cc2)s1 | ? | ? | ? | 7.1µM | - | 1.3µM | 0.8
COC(=O)c1c(C)[nH]c(C=O)c1-c1ccccc1 | - | - | - | - | - | - | .
CC1=NN(c2nc3ccccc3[nH]2)C(=O)C1Cc1ccccc1 (stereo unspecified) | 50µM | - | ? | - | 22µM | - | . | JMJD2E inh=5.8µM;FDH counter=?
O=S(=O)(NN1CCOCC1)c1ccc(Br)cc1 | - | - | 0.4µM | - | - | 7.5µM | 1.6
O=C(Nc1sc2c(c1C(=O)Nc1cccc(Cl)c1)CCCC2)c1cccs1 | 71µM | - | 1.6µM | . | - | . | 4.1
CCCc1nc2ccccc2n2c(-c3ccc(C)cc3)c3c(=O)n(C)c(=O)n(C)c3c12 | - | - | - | . | - | . | .
CCN(CC)c1ccc(NC(=O)Nc2ccc(C(C)=O)cc2)cc1 | - | - | 1.4µM | - | - | - | 0.32
CC(=O)[C@H]1CC[C@H]2[C@@H]3C=CC4=CC(=O)CC[C@@]4(C)[C@@H]3CC[C@]12C | - | - | - | . | - | - | .
